The values below come from PubChem BioAssay.

Values joined by “and” are separate entries in the source; they are usually repeats but may differ in a detail not shown here. Equal values may be shown once. For some assays here: Entries with a potency or affinity are not part of this list. Active and inactive are the calls of the source.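 Rule for the calls, unless noted: active = thallium flux through the channel raised or lowered by more than 3 SD from vehicle-only wells, actives on both sides; inactive = the rest.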

The nature of assay [1]: blockers of polyQ-driven CASP3 activation – cell-based (AID 1583). To be noted: polyglutamine-induced caspase-3 activation, cell assay; stronger effect = higher value;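 tested at 10 µM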.
Assay [2] is described as follows: yeast 75Q aggregation reduction – 75Q-TubU reporter (AID 1593). As to conditions: Yeast 75Q polyglutamine aggregation reporter.
Assay [3] can be described thus: blockers of cytochrome c efflux from mitochondria – biochemical, purified mitochondria (AID 1603).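 Note: mouse liver mitochondria challenged with calcium chloride; signal normalized to the plate average as 100%.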 As to conditions: stronger effect = lower value.
Assay [4] can be described thus: polyglutamine aggregate formation blockers (AID 1604). To be noted: polyglutamine-induced protein aggregation inhibition assay; stronger effect = higher value; tested at 2.5 µM.
Assay [5] is described as follows: glutamate transport activators, MN-1 cells, MN-1 cell line (AID 1612).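 Note: tested at 1 µM final; 0% = mean of DMSO vehicle wells on each plate; positive means more glutamate uptake than control and negative means less.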 To be noted: MN-1 motor neuron cells, stronger effect = higher value.
A short description of assay [6]: 75Q-TubH aggregate inhibition, S. cerevisiae, yeast (AID 1616). As to conditions: S. cerevisiae 75Q-TubH polyglutamine aggregation suppression; stronger effect = higher value.
Assay [7] is described as follows: compounds altering viability of human ES cells (AID 493140; call rule not given here;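 note: cells exposed to compounds for four days before counting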). As to conditions: human embryonic stem cell survival screen; stronger effect = higher value.
The nature of assay [8]: signal quenchers or enhancers, Cy5 substrate/SSB – biochemical, NIH Clinical Collection, E. coli SSB, artefact control for HCV NS3 helicase inhibitor project (AID 743268; call rule not given here). To be noted: Cy5-oligo bound E. coli SSB, fluorescence interference.
Assay [9] deals with Hepatitis C virus NS3 helicase. In words: blockers of NS3h binding to DNA – biochemical, fluorescence polarization, NIH Clinical Collection, primary screen (AID 743270; call rule not given here). As to conditions: NS3 helicase binding to Cy5-dT15 DNA, stronger effect = higher value, concentration not given here. (In general: In fluorescence polarisation assays a small probe gives low polarisation when free and higher when bound to something large.)

Assay [10] deals with Single-stranded DNA-binding protein (Escherichia coli (strain K12)) (UniProt P0AGE0). In words: SSB-ssDNA binding inhibitors – biochemical, fluorescence polarization, NIH Clinical Collection, counter-screen for HCV NS3 helicase inhibitor project (AID 743271; in the data active = inhibition above about 28%). To be noted: E. coli SSB-DNA binding, stronger effect = higher value, concentration not given here.
The nature of assay [11]: compounds distorting NS3 helicase fluorescence signal – biochemical, NIH Clinical Collection, artefact control for HCV NS3 helicase inhibitor project (AID 743272; call rule not given here;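 note: HCV NS3 helicase with a Cy5 labelled single stranded DNA probe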). As to conditions: fluorescence interference counterscreen, HCV NS3 helicase assay; stronger effect = lower value. A general note: The purpose of a counterscreen is to sort out artefacts and off-target activity.
Assay [12] is described as follows: modulation of C. elegans fzo-1 (AID 1259413; call rule not given here;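 note: fzo-1 mutant C. elegans worms in liquid wells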). To be noted: C. elegans fzo-1 modulator screen, mean read-out; stronger effect = higher value.
Assay [13] addresses Mitogen-activated protein kinase 7 (Homo sapiens) (UniProt Q13164). In words: Gal4-ERK5 driven luciferase induction – cell-based, HTS, primary screen (AID 1508626;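 active = luciferase signal above three times the same-plate solvent-only control wells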;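 note: luciferase driven by Gal4-ERK5 fusion binding five Gal4 sites before minimal TATA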). As to conditions: HeLa Gal4-ERK5 transactivation, 18 h, at 5 µM, stronger effect = higher value.
Assay [14] is described as follows: galactose survival enhancers in mitochondrial complex I cybrids – cell-based, galactose medium, ATP luminescence, primary screen (AID 1645843;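 active = z-score of at least 1.8 in each of two replicates, scored against plate mean and spread of sample wells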;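 note: positive z means more ATP and so rescue of galactose-driven cybrid death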). As to conditions: complex I mutant cybrid cells, 72 h, stronger effect = higher value.
Assay [15] deals with R275C/beta1. Nature of the assay: BK channel mutant inhibitors and activators – cell-based, U2OS BacMam, thallium flux, beta subunits, selectivity assay, profiling panel (AID 1259406).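 Note: initial slope of Thallos dye fluorescence rise after thallium is added; log ratio against the mean of 0.3% DMSO vehicle wells on the same plate.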 As to conditions: U2OS BacMam BK variants, at 30 µM.
The test system of assay [16] is R275C/beta2Delta. The assay is described as above. As to conditions: U2OS BacMam BK variants, at 30 µM.
In assay [17] the test system is R275C/beta4. The description is as above. To be noted: U2OS BacMam BK variants, at 30 µM.
Assay [18] concerns R275C/Slo1WT/beta2. Described as above. As to conditions: U2OS BacMam BK variants, at 30 µM.
Assay [19] in a line: restoration of touch response, mutant HTT neurons – whole organism, C. elegans mechanosensory neurons, N-terminal huntingtin (AID 1599). As to conditions: C. elegans polyQ-huntingtin mechanosensory neurons, stronger effect = higher value.

Sequence of Mitogen-activated protein kinase 7 (Homo sapiens) (Q13164 whole entry, looked up, the tested form may be a part): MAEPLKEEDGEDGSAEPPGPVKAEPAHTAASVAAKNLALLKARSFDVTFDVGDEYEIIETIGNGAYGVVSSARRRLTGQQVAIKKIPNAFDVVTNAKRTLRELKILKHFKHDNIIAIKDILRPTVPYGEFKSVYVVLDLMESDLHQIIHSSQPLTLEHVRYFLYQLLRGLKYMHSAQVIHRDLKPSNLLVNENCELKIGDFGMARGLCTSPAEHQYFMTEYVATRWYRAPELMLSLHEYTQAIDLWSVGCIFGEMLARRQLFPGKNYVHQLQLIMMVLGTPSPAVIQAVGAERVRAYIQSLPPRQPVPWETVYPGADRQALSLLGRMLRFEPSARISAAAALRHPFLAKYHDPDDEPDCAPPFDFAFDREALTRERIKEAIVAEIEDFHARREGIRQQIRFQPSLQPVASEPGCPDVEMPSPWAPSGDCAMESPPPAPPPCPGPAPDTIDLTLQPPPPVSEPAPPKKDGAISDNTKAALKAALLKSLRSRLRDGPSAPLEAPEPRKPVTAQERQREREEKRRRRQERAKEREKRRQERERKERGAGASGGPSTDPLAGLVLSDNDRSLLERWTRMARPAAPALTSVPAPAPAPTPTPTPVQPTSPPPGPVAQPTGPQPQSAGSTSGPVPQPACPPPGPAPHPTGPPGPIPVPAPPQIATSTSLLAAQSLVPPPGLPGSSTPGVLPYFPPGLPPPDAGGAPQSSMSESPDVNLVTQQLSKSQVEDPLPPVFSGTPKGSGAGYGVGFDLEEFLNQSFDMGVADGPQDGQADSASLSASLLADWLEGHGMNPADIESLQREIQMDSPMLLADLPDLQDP

Regarding `OCCN1CCN(CCCN2c3ccccc3Sc3ccc(Cl)cc32)CC1`, the results for the inhibition in assay [1], in assay [9] and in [10] were -20.9%, -2.27% (inactive) and 1.81% (inactive), respectively. In addition, the score in [2] came to 0.86. For the same compound, the cytochrome c release ratio in assay [3] turned out to be 1.23. Further, the inhibition of aggregation in assay [4] came to 49%. In [5], the glutamate uptake change came out at 5.53%. This compound returned an aggregation suppression score in [6] of 0.889. Moreover, the survival in [7] was 1.67 (inactive). For the same compound, the results for the fluorescence ratio in assay [8] and in [11] were 1.01 (inactive) and 0.84 (inactive), respectively. The mean signal in assay [12] is 256 (inactive). For the same compound, the luciferase signal in assay [13] was 44 AU (inactive). For the same compound, the z-score in [14] was -1.29 (inactive) and -1.32 (inactive). The log fold change Tl+ flux in assay [15] was 0.341 (active); in assay [16], -0.0309 (inactive); in assay [17], 0.17 (active); in assay [18], -0.0801 (inactive).
As for `CN(C)CCCN1c2ccccc2CCc2ccccc21`, in assay [1], the inhibition – broadly, the relative decrease from the control value, in per cent – was -29.3%. In assay [2], this compound came in with a score of 1.28. This compound showed a rescue above control in assay [19] of 5.01. Moreover, the cytochrome c release ratio in [3] turned out to be 1.3. This compound displayed an inhibition of aggregation in assay [4] of 41%. The glutamate uptake change in assay [5] is 5.43%. The compound also returned an aggregation suppression score in assay [6] of 1.2. For the same compound, the survival in [7] was 8.08 (inactive). Further, in assay [12], the mean signal was 235 (inactive). In addition, the luciferase signal in [13] was 44 AU (inactive). Also, the z-score in assay [14] is -0.9 (inactive) and -0.525 (inactive) and -0.59 (inactive). Besides, the log fold change Tl+ flux was 0.104 (inactive) in [15], 0.158 (active) in assay [16], 0.109 (inactive) in assay [17] and 0.0178 (inactive) in assay [18].
Turning to `CCN(CC)CCNC(=O)c1ccc(N)cc1`, the inhibition in assay [1] was -1.81%. For the same compound, the score in assay [2] is 1.26. In [19], this compound came in with a rescue above control of 9.03. Also, the cytochrome c release ratio in assay [3] was found to be 1.74. The same compound gave an inhibition of aggregation in assay [4] of 49.4%. For the same compound, the glutamate uptake change in assay [5] was -9.57%. The aggregation suppression score in assay [6] was 1.03. Further, the survival in assay [7] was 12.9 (inactive). Also, the mean signal in [12] is 241 (inactive). Further, the luciferase signal in assay [13] is 56 AU (inactive). Moreover, the z-score in [14] was 0.47 (inactive) and -0.57 (inactive) and 0.345 (inactive). Also, the log fold change Tl+ flux in assay [15] is -0.0679 (inactive); in assay [16] it was -0.0122 (inactive); in assay [17], -0.0764 (inactive); in assay [18], -0.03 (inactive).
`CCN(CC)CCOC(=O)C1(C2CCCCC2)CCCCC1`: the inhibition in assay [1] was -0.16%; in [9] it was -3.18% (inactive); in assay [10] it was 4.1% (inactive). Also, the score in [2] came out at 0.92. In addition, in assay [19], the rescue above control came out at 8.2. Further, the cytochrome c release ratio in assay [3] stood at 0.58. For the same compound, the inhibition of aggregation in assay [4] was found to be 78.3%. Also, in assay [5], the glutamate uptake change was -7.11%. The aggregation suppression score in [6] turned out to be 1.04. The survival in assay [7] was 16.2 (inactive). Further, the values for the fluorescence ratio in assay [8] and in [11] were 1.01 (inactive) and 0.95 (inactive), respectively. Further, the mean signal in assay [12] was 236 (inactive). The luciferase signal in assay [13] was 1050 AU (active). In [14], the z-score is -0.95 (inactive) and -0.895 (inactive) and -2.66 (inactive). Moreover, the log fold change Tl+ flux is 0.0871 (inactive) in assay [15], 0.0332 (inactive) in assay [16], 0.0991 (inactive) in assay [17] and 0.00259 (inactive) in assay [18].
For `Cc1ccc(S(=O)(=O)NC(=O)NN2CCCCCC2)cc1`, the inhibition in assay [1] was -0.98%; in assay [9], -2.27% (inactive); in assay [10], -2.76% (inactive). Further, the score in assay [2] was 1.2. The compound also displayed a rescue above control in [19] of 1.05. Further, the cytochrome c release ratio in assay [3] amounted to 1.07. The inhibition of aggregation in [4] came to 69.7%. Besides, the glutamate uptake change in assay [5] was 14.9%. Moreover, the aggregation suppression score in [6] amounted to 0.918. Moreover, in assay [7], the survival is 3.17 (inactive). Also, the values for the fluorescence ratio in assay [8] and in [11] were 1.04 (inactive) and 1 (inactive), respectively. The mean signal in assay [12] was 286 (inactive). Also, the luciferase signal in assay [13] was 144 AU (inactive). The z-score in assay [14] was 0.415 (inactive) and 0.635 (inactive) and 0.49 (inactive). Also, the log fold change Tl+ flux in assay [15] was -0.00502 (inactive); in [16] it was -0.0116 (inactive); in [17], 0.0645 (inactive); in assay [18] it was -0.0145 (inactive).
